Laboratory results reported in PubChem BioAssay (NCATS).
Inconclusive results are not listed. Entries that show only a call come without a potency. A number with no mark means an inactive call. Calls of active or inactive are those of the source. Calls come from the whole dose curve; as a rule, active = well fitted curve in the direction sought with a large enough effect; inconclusive = small, poorly fitted or top-dose-only effect, or another doubt; inactive = no such curve, though single readings can be large; an effect the other way counts as inactive or inconclusive.

What follows are molecules tested against Rap guanine nucleotide exchange factor 4 (Homo sapiens) (UniProt Q8WZA2) (assay: Confirmatory qHTS for agonist of cAMP-regulated guanine nucleotide exchange factor 4 (EPAC2) (AID 1645884;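 note: nucleotide exchange releases bodipy-GDP from Rap1 and this lowers its fluorescence; nearly all actives have a fitted effect of over 65% in size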)). Conditions: EPAC2 GEF activity, Rap1B-BODIPY-GDP fluorescence; series mostly up to 154 µM.
Chain of Rap guanine nucleotide exchange factor 4 (Homo sapiens) (Q8WZA2 whole entry, looked up): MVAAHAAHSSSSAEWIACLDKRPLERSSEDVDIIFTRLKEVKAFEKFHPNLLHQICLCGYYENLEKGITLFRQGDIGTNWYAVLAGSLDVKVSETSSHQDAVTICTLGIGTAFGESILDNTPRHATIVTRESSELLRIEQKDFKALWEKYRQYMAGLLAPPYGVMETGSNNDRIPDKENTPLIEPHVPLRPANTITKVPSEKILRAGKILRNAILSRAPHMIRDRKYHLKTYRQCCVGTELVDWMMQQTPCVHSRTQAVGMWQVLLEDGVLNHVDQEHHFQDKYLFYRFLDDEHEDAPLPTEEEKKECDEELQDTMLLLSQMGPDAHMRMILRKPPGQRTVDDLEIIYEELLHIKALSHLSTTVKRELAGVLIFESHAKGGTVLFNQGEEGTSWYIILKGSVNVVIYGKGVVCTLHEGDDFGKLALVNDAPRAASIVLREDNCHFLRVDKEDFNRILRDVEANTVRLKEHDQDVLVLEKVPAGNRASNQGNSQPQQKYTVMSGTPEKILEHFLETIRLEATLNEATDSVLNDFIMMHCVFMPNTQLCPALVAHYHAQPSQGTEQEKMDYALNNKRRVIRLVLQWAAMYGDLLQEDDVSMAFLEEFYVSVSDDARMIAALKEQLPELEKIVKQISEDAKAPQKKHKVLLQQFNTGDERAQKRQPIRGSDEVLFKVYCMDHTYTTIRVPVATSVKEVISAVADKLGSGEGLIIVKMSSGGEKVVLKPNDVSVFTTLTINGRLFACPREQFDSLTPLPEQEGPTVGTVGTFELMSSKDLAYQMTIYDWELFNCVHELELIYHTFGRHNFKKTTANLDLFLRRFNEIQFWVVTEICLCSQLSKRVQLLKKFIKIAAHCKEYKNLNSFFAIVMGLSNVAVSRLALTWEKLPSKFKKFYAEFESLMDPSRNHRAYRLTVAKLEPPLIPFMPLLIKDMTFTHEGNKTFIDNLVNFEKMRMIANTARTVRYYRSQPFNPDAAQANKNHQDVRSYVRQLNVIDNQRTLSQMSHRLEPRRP
In the case of `COC(=O)c1cc2oc(C)cc2n1Cc1ccc(Br)cc1F`, the Potency is reported as “inactive”.
In the case of `N#CC(C(=O)NCc1ccco1)c1nc2ccccc2nc1N1CCOCC1` (stereo not given), the activation is reported as 4.26% [at 17.1 µM, percent relative to cAMP agonist control].
In the case of `O=C1CNC(=O)c2c(nc3n2CCC3)N1`, the Potency is reported as “inactive”.
For `CC(=O)N1N=C(N)SC1c1ccc(Cl)c(Cl)c1` (stereo not given), the activation was -0.153% [at 17.1 µM, percent relative to cAMP agonist control].
In the case of `CC/C(=N/NC(=O)c1ccc2c(c1)OCO2)c1ccccc1O`, the Potency is reported as “inactive”.
`COc1cc(/C=C2/C(=O)NN(c3ccc(Cl)cc3)C2=O)ccc1OC(=O)c1ccco1` was tested, and the Potency was “inactive”.
With `O=C(O)CN1C(=O)/C(=C\c2cccc(OCc3ccccc3F)c2)SC1=S` the Potency was “inactive”.
For `Cc1ccc(C)c(S(=O)(=O)N2CCN(C(=O)CCCc3c[nH]c4ccccc34)CC2)c1`, the activation was 2.96% [at 17.1 µM, percent relative to cAMP agonist control].
`Cc1ccc(C(=O)Nc2ccc(N3CCOCC3)c3nonc23)cc1[N+](=O)[O-]` was tested, and the Potency was “inactive”.
`Cc1cccc(C(=O)Nc2cccc(C(=O)N/N=C/c3cccc(C)n3)c2)c1` was tested, and the Potency was “inactive”.
In the case of `Cc1nn(-c2ccccc2)c(C)c1NC(=O)COC(=O)Cc1cccc(C(F)(F)F)c1`, the Potency is reported as “inactive”.
With `O=C(c1ccco1)N(CCC(c1ccccc1)c1ccco1)Cc1ccco1` (stereo not given) the Potency was “inactive”.
For `COC1C(CO)OC(n2c3c(Cl)cccc3c3c4c(c5c6cccc(Cl)c6[nH]c5c32)C(=O)NC4=O)C(O)C1O` (stereo not given), the Potency was “inactive”.
With `Cc1ccc(-n2nc(C(=O)N(C)c3ccc(C)c(C)c3)c3c4ccccc4n(C)c3c2=O)cc1` the Potency was “inactive”.
With `CN1CCN(CCC(=O)Nc2ccc(Cl)cc2)CC1` the Potency was “inactive”.

These molecules were tested against Rap guanine nucleotide exchange factor 4 (Homo sapiens) (UniProt Q8WZA2) (assay: Confirmatory qHTS for antagonist of cAMP-regulated guanine nucleotide exchange factor 4 (EPAC2) (AID 1645885; note: nearly all actives have a fitted effect of over 25% in size; note: potency is the fitted concentration of half-maximal effect)). Conditions: EPAC2 Rap1B-BODIPY-GDP exchange fluorescence, biochemical; series mostly up to 12.7 µM.
`O=C1Nc2ccccc2Nc2ncccc21` was tested, and the Potency was “inactive”.
With `O=C(NN1C(=O)/C(=C/c2ccc(O)c(O)c2)SC1=S)c1ccccc1` the Potency was “inactive”.
In the case of `CCc1ccc(NC(=O)CSc2nnc(Cc3cccn3C)n2-c2ccc(OC)cc2)cc1`, the Potency is reported as “inactive”.
In the case of `CCOC(=O)C1C(=O)C=C(c2ccccc2)CC1c1ccccc1` (stereo not given), the Potency is reported as “inactive”.
With `CCCN1C(=O)c2ccccc2NC1c1ccc(OC)cc1OC` (stereo not given) the Potency was “inactive”.
For `CCOc1ccc(NCc2nc3ccccc3n2CCOc2ccccc2)cc1`, the Potency was “inactive”.
In the case of `O=C(N/N=C\c1cc([N+](=O)[O-])ccc1N1CCCC1)c1ccccn1`, the Potency is reported as “inactive”.
For `CN(C)C(=O)c1cccc(-c2cnc3c(NC=O)cc(-c4ccc(F)cc4)cn23)c1`, the Potency was “inactive”.
`CCc1ccc(Nc2n[n+](-c3ccccc3)c(-c3cc(OC)c(OC)cc3Br)s2)cc1` was tested, and the Potency was “inactive”.
In the case of `S=C(NCCCN1CCOCC1)Nc1cccc(-c2nnc3n2CCCCC3)c1`, the Potency is reported as “inactive”.
In the case of `CCOc1ccc(/C(C)=N/NC(=O)C(OC)c2ccccc2)cc1` (stereo not given), the Potency is reported as “inactive”.
With `Oc1ccc(N=Cc2c(O)ccc3ccccc23)cc1` the Potency was “inactive”.
For `COc1ccc(C(C(=O)c2ccccc2)c2ccccc2)cc1` (stereo not given), the Potency was “inactive”.
In the case of `Cc1ccc(C2CC(=O)Oc3cc(C)cc(C)c32)cc1` (stereo not given), the Potency is reported as “inactive”.
With `CCc1cccc2sc(N3CCN(C(=O)C4CC4)CC3)nc12` the outcome was “inactive [at 12.7 µM]”.
In the case of `Cc1cc(C)cc(NC(=O)N2CCC(CN3CCc4ccccc4C3)CC2)c1`, the Potency is reported as “inactive”.
For `CCOC(=O)[C@@H](NC(=O)/C=C/[C@H]1O[C@@H](n2cc(C)c(=O)[nH]c2=O)C[C@@H]1O)C(C)C`, the Potency was “inactive”.
`CCOC(=O)COc1ccc(Br)cc1/C=C\c1[nH]c(=O)[nH]c(=O)c1[N+](=O)[O-]` was tested, and the Potency was “inactive”.
With `O=c1[nH]c([N+](=O)[O-])nn1C(c1ccccc1)c1ccccc1` the Potency was 26.9 µM (active).
With `COc1ccc(C(=O)c2ccc(OC)c(OC)c2OC)cc1` the Potency was 7.57 µM (active).
With `Cc1ccc(S(=O)(=O)N2CCN(CC(=O)Nc3ccccc3C(=O)NC3CC3)CC2)cc1` the Potency was “inactive”.
In the case of `Cc1c(C(=O)NCCO)sc2nc3n(c(=O)c12)CCC3`, the Potency is reported as “inactive”.
With `CC[C@H]1C(c2ccc(F)cc2)=NN(c2ccccc2)[C@@H]1CO` the Potency was “inactive”.
`CC(C)c1nc(SCC(=O)N2CCCc3ccccc32)c2c(=O)n(C)c(=O)n(C)c2n1` was tested, and the Potency was “inactive”.
For `COc1cc(-c2c(CCO)sc3ccccc23)cc(OC)c1OC`, the Potency was “inactive”.
In the case of `COC(=O)c1cc2oc(C)cc2n1Cc1ccc(Br)cc1F`, the Potency is reported as “inactive”.
In the case of `N#CC(C(=O)NCc1ccco1)c1nc2ccccc2nc1N1CCOCC1` (stereo not given), the Potency is reported as “inactive”.
`O=C1CNC(=O)c2c(nc3n2CCC3)N1` was tested, and the Potency was “inactive”.
In the case of `CC(=O)N1N=C(N)SC1c1ccc(Cl)c(Cl)c1` (stereo not given), the Potency is reported as “inactive”.
In the case of `CC/C(=N/NC(=O)c1ccc2c(c1)OCO2)c1ccccc1O`, the Potency is reported as “inactive”.
For `COc1cc(/C=C2/C(=O)NN(c3ccc(Cl)cc3)C2=O)ccc1OC(=O)c1ccco1`, the Potency was “inactive”.
For `O=C(O)CN1C(=O)/C(=C\c2cccc(OCc3ccccc3F)c2)SC1=S`, the Potency was 84.9 µM (active).
In the case of `Cc1ccc(C)c(S(=O)(=O)N2CCN(C(=O)CCCc3c[nH]c4ccccc34)CC2)c1`, the Potency is reported as “inactive”.
For `Cc1ccc(C(=O)Nc2ccc(N3CCOCC3)c3nonc23)cc1[N+](=O)[O-]`, the Potency was “inactive”.
In the case of `Cc1cccc(C(=O)Nc2cccc(C(=O)N/N=C/c3cccc(C)n3)c2)c1`, the Potency is reported as “inactive”.
In the case of `Cc1nn(-c2ccccc2)c(C)c1NC(=O)COC(=O)Cc1cccc(C(F)(F)F)c1`, the Potency is reported as “inactive”.
In the case of `O=C(c1ccco1)N(CCC(c1ccccc1)c1ccco1)Cc1ccco1` (stereo not given), the Potency is reported as “inactive”.
`COC1C(CO)OC(n2c3c(Cl)cccc3c3c4c(c5c6cccc(Cl)c6[nH]c5c32)C(=O)NC4=O)C(O)C1O` (stereo not given) was tested, and the Potency was “inactive”.
For `Cc1ccc(-n2nc(C(=O)N(C)c3ccc(C)c(C)c3)c3c4ccccc4n(C)c3c2=O)cc1`, the outcome was “inactive [at 12.7 µM]”.
In the case of `CN1CCN(CCC(=O)Nc2ccc(Cl)cc2)CC1`, the Potency is reported as “inactive”.
